The whole screen tested about 320,000 compounds, of which about 2,100 (0.66%) were called active. Roughly 53% stayed inconclusive and do not appear here. The call rests on the fitted dose curve; in most records, active means well fitted inhibition curve with a large enough effect in the signal ratio, with a control signal flat (not every such curve was filed as active); inconclusive means small, poorly fitted or top-dose-only effect, or effect the other way, or a change in a side signal; inactive means flat fitted curve, though single readings scatter; the % refers to the signal ratio. This excerpt belongs to a sample that is enriched for actives.
Potency means the concentration at half of the fitted maximal effect.

The assay in a line: qHTS Assay for Lipid Storage Modulators in Drosophila S3 Cells.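 On cell number change: cells counted by Cell Tracker Red CMTPX staining in the red channel.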 On lipid storage change, negative = inhibition: on the % scale 0 is the no-effect control and ±100 the full control effect. Conditions: BODIPY lipid droplet fluorescence, 18-24 h, cells fed with added oleic acid; cell number change: measured here: cell count max response; series mostly up to 46.1 µM. An outline of the steps: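 Drosophila S3 cells loaded with oleic acid (400 uM, as added) and compounds at several concentrations; lipid droplets imaged by 488-nm laser-scanning cytometry, 500–530 nm intensity and object ratio to cell channel. Percent activity normalized to 20 uM Triacsin C.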
In the case of `Cc1ccc(NC(=O)C(C)SCC(=O)Nc2ccc(F)cc2)cc1S(=O)(=O)N1CCOCC1` (stereo not given), the Potency entry is “inactive”.

As to `CSc1nsc(SCC(=O)Nc2ccc(OC(C)=O)cc2)n1`, the cell number change came out at -8.58% and the lipid storage change, negative = inhibition was 1.8% [at 9.22 µM] (inactive).

As to `Cc1[nH]n(-c2ccc([N+](=O)[O-])cc2)c(=O)c1C=NCC1CCCO1` (stereo not given), the outcome is “inactive [at 9.22 µM]”.

Take `CCCCc1c(O)nc2sc3cc(OC)ccc3n2c1=O`: the Potency was 10.3 µM (active) and the cell number change was 9.25%. On to `O=C(Nc1ccc(Oc2ncnc3cc(Cl)ccc23)nc1)Nc1cccc(C(F)(F)F)c1`, for which the Potency result is “inactive” and the cell number change stood at -3.74%. Regarding `Cc1ccc(C(CNS(=O)(=O)c2ccccc2)N2CCN(C)CC2)cc1` (stereo not given), the outcome is “inactive [at 0.0737 µM]”.

`O=[N+]([O-])c1ccccc1N/N=C/c1ccccc1`: the Potency entry is “inactive” and the cell number change is -10.2%.

With `Cc1oc(-c2ccccc2F)nc1CN1CCC(C(=O)NCc2cccnc2)CC1`, the Potency result was “inactive” and the cell number change came to 15.7%. As to `COc1ccccc1CNC(=O)C(=O)NCCC1CCCCN1S(=O)(=O)c1ccc(C)cc1` (stereo not given), the Potency result is “inactive” and the cell number change is 18.8%. On to `C/C(=N/NC(=O)c1ccc2nc[nH]c2c1)c1cccs1`, for which the Potency result was “inactive” and the cell number change is 9.11%.

Turning to `Cc1ccc(-c2nn(C)c(=O)c3ccccc23)cc1CNC(=O)/C=C/c1ccccc1`, the Potency result was “inactive” and the cell number change was determined as -24.2%. As to `COc1cccc(CNCC(O)COc2ccc(C(=O)c3ccccc3)cc2)c1` (stereo not given), the Potency result was “inactive” and the cell number change stood at -29.5%. In the case of `CC(=O)N1N=C(c2c(-c3ccccc3)c3cc(C)ccc3[nH]c2=O)CC1c1ccco1` (stereo not given), the Potency entry is “inactive”. Consider `O=C(CCN1CCc2ccccc2C1)Nc1ccc(F)c(F)c1`, for which the Potency entry was “inactive”. As for `Cc1cc(=O)oc2cc(OCC(=O)NCCCN3CCCC3=O)c(Cl)cc12`, the Potency result is “inactive” and the cell number change is -17.4%. `O=C(O)c1ccc(NC(=O)C2CC=CCC2C(=O)O)cc1` (stereo not given): the Potency was 0.184 µM (active) and the cell number change is 3.62%. As to `COc1ccc(NC(=O)COC(=O)C2CC(=O)N(Cc3ccc(C)cc3)C2)cc1` (stereo not given), the Potency was 2.06 µM (active) and the cell number change was -4.17%. Turning to `O=C(Cc1ccccc1)NCC(=O)OCC(=O)c1cccc([N+](=O)[O-])c1`, the Potency entry was “inactive” and the cell number change came out at 9.41%. As for `Cc1cc(=O)oc2cc(OCc3ccc(C(=O)OCC(=O)N(C)C4CCS(=O)(=O)C4)cc3)ccc12` (stereo not given), the Potency result is “inactive” and the cell number change was -7.42%. As to `O=C1/C(=C/c2cccs2)SC(=S)N1CCCC(=O)N(CCO)c1ccccc1`, the Potency entry is “inactive” and the cell number change is 6.09%. With `Cn1cc(Br)c(NS(=O)(=O)c2ccc(Cl)s2)n1`, the Potency result was “inactive” and the cell number change turned out to be 7.84%.

With `Cc1nc2sc(C(=O)OCC(=O)N3c4ccccc4CC3C)c(C)c2c(=O)[nH]1` (stereo not given), the Potency entry was “inactive” and the cell number change is 19.4%.

Consider `COc1ccc(CNC(=O)C2CCCN(c3ncnc4c3nc3n4CCCCC3)C2)cc1` (stereo not given), for which the Potency entry was “inactive” and the cell number change was found to be 3.46%. For `O=C(c1cc(C2CC2)nn1-c1ccccc1)N1CCN(S(=O)(=O)c2cccc(F)c2)CC1`, in that order: “inactive” and 16.5%. For the compound `O=C(NCCN1C(=O)S/C(=C\c2ccc(Cl)c(Cl)c2)C1=O)C1COc2ccccc2O1` (stereo not given), the Potency entry is “inactive”.

As for `Cc1ccc(S(=O)(=O)NCc2ccccc2)cc1C(=O)N(C)CC(=O)Nc1c(Cl)cccc1Cl`, the Potency result was “inactive”.

For the compound `CC(NC(=O)c1ccccc1F)c1nnc(SCC(=O)NC2=NCCS2)n1C` (stereo not given), the Potency entry is “inactive” and the cell number change was found to be -19.7%.

For the compound `CN(CC1CCCO1)S(=O)(=O)c1ccc(C(=O)Nc2ccc([N+](=O)[O-])cc2)cc1` (stereo not given), the Potency was 12.6 µM (active) and the cell number change was -17.5%.

For `Cc1ccc(N=Nc2c(O)[nH]c3ccc(F)cc23)cc1`, the Potency was 9.2 µM (active) and the cell number change was 2.25%. With `O=C(CN1CCC(NC(=O)c2ccccc2F)CC1)NCc1ccc(F)cc1`, the Potency is 20.6 µM (active) and the cell number change is -14.5%. Regarding `CN1CCCC(OC(=O)c2cccc(S(=O)(=O)N3CCCCCC3)c2)C1` (stereo not given), the Potency entry was “inactive” and the cell number change came to 5.11%. As for `COc1cc(C)c(Cl)cc1S(=O)(=O)NCc1ccncc1`, the Potency result was “inactive” and the cell number change was -7.29%. Regarding `O=C1CSC(c2ccccc2)N1CC(O)c1ccc([N+](=O)[O-])cc1` (stereo not given), the Potency result is “inactive” and the cell number change is 14%. As to `O=C1/C(=C/c2ccccc2F)SC(=S)N1CC(=O)N1CCCCC1c1cccnc1` (stereo not given), the Potency was 7.31 µM (active) and the cell number change was -0.951%. Regarding `O=c1[nH]c(/C=C/c2ccccc2F)nc2ccccc12`, the Potency result is “inactive”. Turning to `COc1cccc(-c2ncc3ccccc3c2COC(=O)c2ccc(Br)cc2)c1`, the Potency entry was “inactive” and the cell number change is 2.33%. Take `Cc1cccc(N2C(=O)c3ccc(C(=O)Nc4c[nH]c(=O)[nH]c4=O)cc3C2=O)c1`: the Potency entry was “inactive” and the cell number change amounted to -0.423%.

As for `Cc1ccc(C(=O)NC2CCS(=O)(=O)C2)cc1S(=O)(=O)N1CCOCC1` (stereo not given), the Potency result was “inactive” and the cell number change was 10.2%. On to `O=C(NNC(=S)NC1CC2C=CC1C2)c1cccnc1` (stereo not given), for which the Potency result is “inactive” and the cell number change is 2.14%. On to `c1coc(C2Nc3cccc4cccc(c34)N2)c1`, for which the Potency result is “inactive” and the cell number change is -0.664%. For the compound `NS(=O)(=O)c1cccc(NS(=O)(=O)c2ccc3ccccc3c2)c1`, the Potency result was “inactive” and the cell number change amounted to -9.72%. In the same order, the values of `O=C(NNC1CC(=O)N(c2ccc(Cl)cc2)C1=O)c1ccccn1` (stereo not given) are “inactive” and 6.05%. As for `O=C(Nc1ccccn1)c1onc2c1CCCC2`, the Potency result was “inactive”. Consider `CCCn1c(-c2cc(OC)c(OC)c(OC)c2)nc2c1c(=O)[nH]c(=O)n2Cc1ccccc1`, for which the Potency was 0.651 µM (active).

Turning to `O=C(CNc1cccc(S(=O)(=O)N2CCOCC2)c1)Nc1ccccc1F`, the Potency entry was “inactive” and the cell number change came out at 4.62%. Turning to `COc1ccc(CC(=O)NNC(=O)CSc2nnc(C)n2-c2ccccc2)cc1`, the Potency result was “inactive” and the cell number change was -9.57%. In the same order, the values of `Cc1ccc(S(=O)(=O)c2cc3c(=O)n4ccccc4nc3n(C3CCCC3)c2=N)cc1` are “inactive” and -1.32%.

Regarding `O=[N+]([O-])c1ccccc1S(=O)(=O)N1CCSCC1`, the Potency result is “inactive” and the cell number change is -12%. Take `CC(C)(C)C(=O)N1CCN(c2ccc(NC(=O)c3ccc([N+](=O)[O-])o3)cc2)CC1`: the Potency result is “inactive” and the cell number change amounted to 19.6%. Turning to `O=C(CCN1C(=O)/C(=C/c2ccccc2F)SC1=S)NC1C=CS(=O)(=O)C1` (stereo not given), the Potency result is “inactive”.

As for `CCN(CC(=O)NC1CCCC1)S(=O)(=O)c1ccc(C)cc1`, the Potency result is “inactive”.

With `COc1cccc(C(=O)Nc2cccc(NC(C)=O)c2)c1`, the Potency result was “inactive” and the cell number change is -21%. Regarding `COc1cccc(CNC(=O)COc2cccc3c2OC(C)(C)C3)c1`, the Potency result is “inactive”.

As to `Cc1cc(Nc2c(C)n(C)n(-c3ccccc3)c2=O)c2ccccc2n1`, the Potency entry is “inactive” and the cell number change was -23.8%. `O=C(CSc1nnc(-c2ccccc2F)o1)N1CCCC1`: the Potency is 23.1 µM (active) and the cell number change was found to be 22.6%.

Regarding `COc1ccc(CCN(Cc2cc3ccc(C)cc3[nH]c2=O)C(C)=O)cc1OC`, the Potency result was “inactive”. `Cc1ccccc1-c1nc2sc3c(c2c(=O)o1)CCC3`: the Potency result is “inactive” and the cell number change was found to be 4.59%.

The values above are taken from PubChem BioAssay AID2685 (National Center for Advancing Translational Sciences (NCATS), 2010).
